The conditions of experiment [1]: Ebola virus entry assay, green fluorescence channel.
The conditions of experiment [2]: Ebola virus entry assay, blue channel fluorescence.
The conditions of experiment [3]: Ebola virus entry assay, green channel fluorescence.
The conditions of experiment [4]: Ebola virus entry assay, reporter ratio channel; Channel type: primary.
The conditions of experiment [5]: Ebola virus entry assay, blue channel (ratio component).
Experiment [6] in a line: qHTS assay for measurement of the activity of small molecule inhibitors on Zika virus induced Caspase-3 activity in human iPSC derived neural progenitor cells (hNPCs) (AID 1224857; active means well fitted curve in the direction sought with a large enough effect; an effect the other way counts as inactive or inconclusive; further: % of control where 0% means no effect; nearly all actives have a fitted effect of over 65% in size). Conditions: hNPCs ZIKV-induced caspase-3/7, Caspase-Glo luminescence, 6 h; series mostly up to 45.7 µM. An outline of the steps:
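Percent inhibition of virus-induced caspase-3/7 luminescence (Caspase-Glo), scaled between uninfected cells and Zika-infected cells. hNPCs received compound 1 hr before ZIKV at 2 FFU/cell, with 6 hours infection at 37 C.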
(In general: Quantitative high-throughput screening tests each substance at several concentrations.)

Experiment [7] is described as follows: qHTS assay for measurement of the activity of small molecule inhibitors on Zika virus induced Caspase-3 activity in human astrocytoma cells (AID 1224859; active means well fitted curve in the direction sought with a large enough effect; an effect the other way counts as inactive or inconclusive;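 further: plate controls were ZIKV-infected untreated cells for no effect and uninfected cells for full effect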). Conditions: SNB-19 ZIKV-induced caspase-3/7, luminescence, 6 h; series mostly up to 45.7 µM. An outline of the steps:
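Luminescent caspase-3/7 read-out (30 min reagent, room temperature) in human SNB-19 cells infected 6 h with ZIKV (2 FFU/cell) after 1 h compound pre-incubation; Data were normalised to uninfected and infected wells.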

Experiment [8] is described as follows: qHTS assay to identify small molecule inhibitors of chordoma cells - UCH-1 (AID 1259355; active means well fitted curve in the direction sought with a large enough effect; an effect the other way counts as inactive or inconclusive; further: on the % scale 0 is the no-effect control and ±100 the full control effect; nearly all actives have a fitted effect of over 55% in size). Conditions: UCH-1 chordoma viability, CellTiter-Glo, 48 h, combination; series mostly up to 46.1 µM. An outline of the steps: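 A 48hr growth-inhibition format: each drug tested at 15 concentrations together with added auranofin, camptothecin, doxorubicin, rubitecan and topotecan, with cell viability quantified as CellTiter-Glo luminescence.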

Experiment [9] is described as follows: qHTS assay to identify small molecule inhibitors of chordoma cells - UCH-2 (AID 1259356; active means well fitted curve in the direction sought with a large enough effect; an effect the other way counts as inactive or inconclusive; further: on the % scale 0 is the no-effect control and ±100 the full control effect). Conditions: UCH-2 chordoma viability, CellTiter-Glo ATP luminescence, 48 h; series mostly up to 46.1 µM.
The conditions of experiment [10]: Ebola virus entry assay, ratio channel.
Experiment [11] is described as follows: Immunotoxin (HA22) sensitization/mitigation study. Vehicle arm (PBS) (AID 1159510). Further: potency means the concentration at half of the fitted maximal effect. Conditions: cancer cells viability with PBS vehicle (HA22 study); series mostly up to 46.1 µM.
Experiment [12] can be described thus: Immunotoxin (SS1P) sensitization/mitigation study. Vehicle arm (DMEM) (AID 1159513). Conditions: cell viability with vehicle (DMEM); series mostly up to 46.1 µM.

The values below come from PubChem BioAssay (NCATS).

Unmarked numbers belong to inactive results. Inconclusive results are not listed. For some assays here: Results with a measured potency or affinity are listed apart. Activity calls are given as the source filed them. Unless noted, how the calls were made is not given here.
Wherever efficacy is given: 0% is about no effect.

As to `CC(C)C(Br)C(=O)NC(N)=O` (configuration not stated), the efficacy in experiment [1] is -26.9%. The compound was classed as inactive in experiment [2], in [3], in [4], in [5] and in experiment [7]. Moreover, the Potency result in experiment [6], in [8] and in experiment [9] was “inactive” each time.
As to `COP(=S)(OC)Oc1ccc(Sc2ccc(OP(=S)(OC)OC)cc2)cc1`, the efficacy in [1] is 20.5%. Besides, the compound was classed as inactive in experiment [2], in experiment [3], in experiment [4], in experiment [5] and in experiment [7]. The Potency result in experiment [6], in experiment [8] and in experiment [9] was “inactive” each time.
In general, AC50 refers to the concentration giving half of the maximal activity seen. Turning to `C[C@H](N)[C@H](O)c1ccc(O)c(O)c1`, in experiment [1], the efficacy was 56.6%. Moreover, the AC50 in experiment [2] was 5.62 µM (active); in experiment [10] it was 4.47 µM (active); in experiment [4], 4.47 µM (active). For the same compound, the result in [7] was inactive. Also, the Potency result in experiment [8] and in experiment [9] was “inactive” each time.
In the case of `C[N+]1(CCC(C(N)=O)(c2ccccc2)c2ccccc2)CCCCC1`, in [1], the efficacy was 21.3%. For the same compound, the result in experiment [2], in experiment [3], in experiment [4], in [5] and in experiment [7] was inactive. In addition, the Potency entry in experiment [6], in experiment [8] and in experiment [9] was “inactive” throughout.
`Oc1ccc([C@H]2CNCc3c2ccc(O)c3O)cc1O`: the efficacy in experiment [1] is 69.3%. Moreover, the AC50 in experiment [2], in [10] and in experiment [4] was 14.1 µM (active) each time. Further, the call in experiment [7] was inactive.
In the case of `C[C@]12CCC(=O)C=C1CC[C@@H]1[C@@H]2[C@@H](O)C[C@@]2(C)[C@H]1CC[C@]2(O)C(=O)CO`, the efficacy in [1] was 14.5%. Moreover, the call in experiment [2], in experiment [3], in [4], in [5] and in [12] was inactive. Also, the Potency in [11] is 0.296 µM (active).
As for `CCC(=O)O[C@H]1CC[C@H]2[C@@H]3CCC4=CC(=O)CC[C@]4(C)[C@H]3CC[C@]12C`, in [1], the efficacy is -42.2%. The compound was classed as inactive in experiment [2], in experiment [3], in experiment [4] and in experiment [7]. Also, the Potency result in experiment [6], in experiment [8] and in experiment [9] was “inactive” in each case.
Take `NC(=O)c1ncn([C@@H]2O[C@H](CO)[C@@H](O)[C@H]2O)c1N`: in [1], the efficacy is -19.4%. Also, the compound was called inactive in experiment [2], in [3], in experiment [4], in experiment [5] and in [12]. For the same compound, in [11], the Potency result is “inactive”.
As for `CCN(CC)C(C)C(=O)c1ccccc1` (configuration not stated), the efficacy in experiment [1] was 12%. Also, the compound was classed as inactive in experiment [2], in experiment [3], in experiment [4], in [5] and in experiment [7]. For the same compound, the Potency entry in experiment [6], in experiment [8] and in [9] was “inactive” throughout.
As for `Clc1ccc(C(OCCN2CCCCC2)c2ccccc2)cc1` (configuration not stated), the efficacy in [1] is 53.2%. Also, the AC50 in experiment [2], in [10] and in experiment [4] was 14.1 µM (active) each time. The Potency entry in experiment [6] and in [9] was “inactive” throughout. Further, in experiment [7], the compound was classed as inactive.
